Hits are enriched below; roughly 19% of the tested compounds scored in any of these assays.
TGFb inhibitor: qHTS for Inhibitors of TGF-b; HepG2 CAGA-GFP TGF-b/SMAD3 reporter, GFP fluorescence, 18 h; TGF-beta stimulated, 500 pg/mL final; Potency, µM (highest dose often 46.1 µM), inactives show at the top dose activity, negative = inhibition, hits mostly inhibitors; actives 1.2% (n = 410,000); further: potency means the concentration at half of the fitted maximal effect; on the % scale 0 is the no-effect control and ±100 the full control effect; nearly all actives have a fitted effect of over 65% in size
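GFP signal (ex488/em500-530) from TGF-beta-stimulated HEPG2 CAGA-GFP cells, 500 pg/mL final, 18 h at 37 degrees C in DMEM plus 1% FBS, normalized to unstimulated and DMSO-stimulated controls.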
S-ASM inh: Inhibitors of Secretory Acid Sphingomyelinase (S-ASM): qHTS | Sphingomyelin phosphodiesterase (Homo sapiens), P17405 | placental ASM, HMU-PC fluorogenic substrate, 60 min | Potency, µM (series often up to 57.5 µM), for the others: at the highest dose activity change, negative = inhibition, hits mostly inhibitors | actives 0.006% (n = 340,000); further: potency means the concentration at half of the fitted maximal effect
Target sequence (P17405 47-631 limits assumed): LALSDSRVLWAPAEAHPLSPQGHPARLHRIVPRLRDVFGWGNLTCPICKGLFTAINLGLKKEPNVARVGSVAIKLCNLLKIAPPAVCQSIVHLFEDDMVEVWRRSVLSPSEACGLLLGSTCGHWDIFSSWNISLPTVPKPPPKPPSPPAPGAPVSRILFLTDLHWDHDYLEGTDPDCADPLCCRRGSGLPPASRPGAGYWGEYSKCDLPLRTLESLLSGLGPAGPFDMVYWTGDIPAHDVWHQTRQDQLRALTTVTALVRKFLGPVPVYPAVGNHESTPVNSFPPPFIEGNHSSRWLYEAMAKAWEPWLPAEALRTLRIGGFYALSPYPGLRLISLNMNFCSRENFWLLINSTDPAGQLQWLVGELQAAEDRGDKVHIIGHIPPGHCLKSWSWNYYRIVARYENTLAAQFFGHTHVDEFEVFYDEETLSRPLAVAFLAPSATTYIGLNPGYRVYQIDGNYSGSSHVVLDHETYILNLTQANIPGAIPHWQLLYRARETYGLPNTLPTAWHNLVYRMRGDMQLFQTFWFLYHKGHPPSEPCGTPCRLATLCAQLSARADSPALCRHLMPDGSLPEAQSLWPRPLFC
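Human placenta-derived ASM enzyme was preincubated with compound for 10 minutes at room temperature, then given fluorogenic substrate HMU-PC0 (9 uM final) for 60 minutes at 37 °C; a pH 10 stop preceded fluorescence reading at Ex 386/Em 447 nm.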
HepG2 viability: qHTS for Inhibitors of TGF-b: Cytotox Counterscreen | AID 588856, 2011 | HepG2 CAGA-GFP viability, ATP luminescence, 18 h | actives 0.76% (n = 410,000) | Potency, µM (series often up to 46.1 µM), for the others: at the highest dose activity change, negative = cytotoxicity, usual class: cytotoxic; further: potency means the concentration at half of the fitted maximal effect
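HepG2 CAGA-GFP cells (1000/well, DMEM with 1% FBS) received compound, then TGF-beta at 500 pg/mL final, and were incubated 18 hours at 37 degrees C. Viability was read by CellTiter-Glo luminescence. Media-only wells were set as complete cell-killing and DMSO as no toxicity.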
TDP1 cell CPT: qHTS for Inhibitors of human tyrosyl-DNA phosphodiesterase 1 (TDP1): qHTS in cells in presence of CPT; chicken DT40 Tdp1-/-;hTDP1 cells + 20 nM CPT, ATP luminescence, 48 h; Potency, µM (highest dose often 46.2 µM), for inactives: at the highest dose activity change, negative = growth inhibition, hits mostly inhibitors; actives 12% (n = 420,000); further: potency means the concentration at half of the fitted maximal effect; on the % scale 0 is the no-effect control and ±100 the full control effect; nearly all actives have a fitted effect of over 55% in size
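Chicken DT40 Tdp1-/- cells complemented with human TDP1, 400 cells/well, exposed to compounds plus 20 nM camptothecin for at least 48 h at 37 C; viability read as ATP content by CellTiter-Glo luminescence.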
DT40 TDP1 no CPT: qHTS for Inhibitors of human tyrosyl-DNA phosphodiesterase 1 (TDP1): qHTS in cells in absence of CPT; DT40 Tdp1-/- hTDP1 cells, no CPT, ATP luminescence, 48 h; Potency, µM (series often up to 46.2 µM), for the others: top-dose activity change, negative = growth inhibition, actives largely listed as inhibitors; actives 15% (n = 420,000); further: potency means the concentration at half of the fitted maximal effect; on the % scale 0 is the no-effect control and ±100 the full control effect; nearly all actives have a fitted effect of over 55% in size
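DT40 Tdp1-/-;hTDP1 cells, no CPT (DMSO vehicle only), 400 cells/well; compounds pin-transferred; ≥48 hr, 37 °C; CellTiter-Glo 30 min RT dark, luminescence read.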
IL-1B inflam inh: qHTS for Inhibitors of Inflammasome Signaling: IL-1-beta AlphaLISA Primary Screen; THP-1 LPS/ATP IL-1B secretion, AlphaLISA, 16 h; active compounds read low; activity change, % at 57.5 µM; AID 743279, 2014; actives 4.7% (n = 360,000); in the data active means activity change below about -50%; inconclusive means mostly about -30% to -49%; further: on the % scale 0 is the no-effect control and ±100 the full control effect
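THP-1 cells pretreated 1 hr with compounds (up to 57.5 uM final), then stimulated with LPS (250 ng/mL final) plus ATP (1.25 mM final); secreted IL-1B measured by AlphaLISA after 16 hr, decreased signal indicating inhibition.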
* marks the source's active call; other numbers are inactive results; i = inactive; ? = inconclusive; · = no result shown; [ ] = dose if it differs, or a comment. Unless noted, the call rests on the fitted dose curve; in most records, active means well fitted curve in the direction sought with a large enough effect; inconclusive means small, poorly fitted or top-dose-only effect, or another doubt; inactive means no such curve, though single readings can be large; an effect the other way counts as inactive or inconclusive.

SMILES | TGFb inhibitor | S-ASM inh | HepG2 viability | TDP1 cell CPT | DT40 TDP1 no CPT | IL-1B inflam inh
COc1cc(NC(=S)Nc2cccnc2)cc(OC)c1 | -0.1% | 3.7% | -2.9% | -14.5% | ? | -4.7
c1ccc(-c2csc3ncnc(N4CCN(Cc5ccc6c(c5)OCO6)CC4)c23)cc1 | -15.1% | -2.0% | -5.1% | 16.4µM* | 7.31µM* | 10.0
COc1ccc2[nH]c(=O)c(CN(Cc3ccco3)C(c3nnnn3Cc3ccccc3)C(C)C)cc2c1 (stereo not given) | 0.0% | 8.9% | -8.5% | 18.4µM* | 20.6µM* | -10.1
CNC(=O)C(=O)NCC1OCCCN1S(=O)(=O)c1ccc(F)cc1C (stereo not given) | 0.2% | 2.6% | 0.0% | 1.8% | -1.6% | i
COc1ccccc1-c1nnc(C2CCN(C(=O)c3ccc(C)cc3)CC2)o1 | ? | · | -22.8% | -26.8% | ? | ·
COc1cccc(C(=O)CC(=O)C(=O)Nc2cc(OC)ccc2OC)c1 | -12.3% | -3.2%[11.5 µM] | -8.3% | 18.4µM* | 23.1µM* | 22.2
COc1cccc(CNC(=O)CCCNC(=O)c2ccc(Cl)cc2)c1 | 55.4% | -2.2% | -2.6% | -5.0% | -1.0% | 10.5
Cc1ccc(C(=O)Nc2ccc(-c3nc4ccccc4s3)cc2C)cc1C | -27.3% | · | -15.4% | · | · | ·
Cc1cccc(N2CCN(C(=O)CC(NC(=O)c3ccccc3Cl)c3ccccc3)CC2)c1C (stereo not given) | ? | -7.0% | 0.4% | 18.4µM* | ? | -4.4
O=C(c1ccc(NS(=O)(=O)/C=C/c2ccccc2)cc1)N1CCCCC1 | -12.7% | -0.1% | -10.0% | ? | 11.6µM* | -75.5*
CCc1nc2ccc(C(=O)NCCOc3ccc(OC)cc3)cn2c1N(C=O)Cc1ccc(OC)cc1 | -1.6% | · | -17.9% | 23.1µM* | ? | 0.0
Cc1[nH]ccc2cc3nc4ccccc4c3cc12 | ? | · | -73.8% | 5.17µM* | 3.66µM* | -57.7*
NC1=NC[C@@H](Cc2ccc(O)cc2)N1CCc1cc(C(F)(F)F)cc(C(F)(F)F)c1 | 10.4% | -15.0% | -11.2% | ? | 20.6µM* | ?
Cc1cccc(C)c1NC(=O)c1sccc1SCc1cccc(C(F)(F)F)c1 | ? | -3.6% | -7.1% | 16.4µM* | 18.4µM* | ?
Cc1nc2ccccc2n1CC(=O)NC(C)C1CC2CCC1C2 (stereo not given) | -0.2% | 2.6% | -27.9% | 1.46µM* | 0.92µM* | -0.4
O=C(NCCc1c[nH]c2ccccc12)/C(=C/c1cccnc1)NC(=O)c1cccs1 | 3.4% | 1.4% | -2.5% | 1.9% | 1.9% | -12.6
FC(F)(F)c1nc2nc(Cl)c(Cl)nc2[nH]1 | -11.3% | · | -3.5% | ? | 20.6µM* | 31.0
COc1cc(OC)cc(C(=O)N[C@H](C(=O)NCc2ccco2)C(C)C)c1 | 5.1% | -0.2% | -11.0% | 29.1µM* | 14.6µM* | 10.9
COc1cc(OC)cc(C(=O)NC2CC3CCC(C2)N3C)c1 (stereo not given) | 3.5% | 2.7% | -24.0% | -9.6% | 1.9% | -6.7
CCN1C(=NCCCOC(C)C)N[C@@H](CCc2ccccc2)[C@H](C(=O)NCCCOC(C)C)[C@H]1C | ? | 36.7% | -28.7% | 1.84µM* | 1.64µM* | -58.2*
COc1cc2nc(C3CC3)n(NC(=O)c3ccc(F)cc3)c(=O)c2cc1OC | -22.0% | 1.5% | 6.9% | -23.6% | -0.3% | 0.2
CCN1CCN(c2ccc([N+](=O)[O-])c(Sc3nc4ccccc4[nH]3)c2)CC1 | 9.2% | -15.2% | -6.2% | ? | ? | ?
CCc1nc2ccc(C(=O)NCc3ccc(SC)cc3)cc2nc1CC | -4.3% | · | -10.8% | ? | ? | ·
COc1ccc(C(=O)NC2CCN(CC(=O)NCc3ccccc3)CC2)cc1 | 0.2% | -2.2% | -2.9% | -7.0% | -13.4% | -0.7
CSc1nc(N)c(C(=O)N(c2ccccc2)c2ccccc2)s1 | -0.8% | · | -0.9% | ? | ? | 1.9
SMILES | TGFb inhibitor | S-ASM inh | HepG2 viability | TDP1 cell CPT | DT40 TDP1 no CPT | IL-1B inflam inh
CCCCn1cnc2c(oc3ccccc32)c1=O | -1.1% | 4.0% | -3.7% | -3.5% | -15.9% | -12.1
CCOC(=O)c1cc(C)sc1NC(=O)CSc1nccn1C | 2.8% | 1.4% | -19.8% | ? | ? | -14.0
O=C(C1CCN(S(=O)(=O)c2ccc(Cl)cc2)CC1)N1CCN(c2ccccn2)CC1 | 0.8% | -0.8% | 1.9% | -11.1% | -9.1% | -14.8
Cc1ccc(C(=O)COC(=O)COc2ccccc2C)cc1 | -9.1% | 0.0% | 2.5% | -12.2% | -3.8% | 1.6
O=C(COc1cccc2c1CCN(Cc1ccccc1F)C2=O)N1CCCCC1 | -27.5% | 5.5% | 8.2% | ? | 20.6µM* | -3.3
CCC(Sc1nc2c(sc3ccccc32)c(=O)n1CCc1ccc(OC)c(OC)c1)C(=O)N(CC)CC (stereo not given) | ? | · | -28.7% | 6.51µM* | 5.8µM* | ·
CN(C)c1ccc(CN(C(=O)c2ccc(Cl)c([N+](=O)[O-])c2)C2CCS(=O)(=O)C2)cc1 (stereo not given) | -10.5% | -2.1% | 1.1% | ? | ? | -75.1*
C=CCOn1c(=O)c(-c2cccs2)[n+]([O-])c2ccccc21 | 1.6% | 85.9% | -0.6% | 23.1µM* | ? | -3.4
CCOc1ccc2ncc(S(=O)(=O)c3ccccc3)c(N3CCN(c4ccccc4)CC3)c2c1 | 3.2% | -0.1% | -4.0% | 14.6µM* | ? | 14.5
CC1(C(=O)NS(=O)(=O)c2cccc(Cl)c2)CCN1C(=O)CC1CCCC1 (stereo not given) | 1.4% | · | -3.4% | -13.8% | -14.2% | 21.9
CCCN1/C(=C(\C#N)C2=NS(=O)(=O)c3ccccc32)N(C)c2ccccc21 | -12.4% | -0.3% | 10.0% | 12.1% | 1.0% | -6.5
CCc1ccc(CNC(=O)c2cc3cc(S(=O)(=O)N4CCCCC4)ccc3n2C)cc1 | 0.0% | · | -8.0% | ? | 13µM* | ·
CCOc1ccc(CN(C)CC(=O)Nc2cccc(C)c2)cc1OC | 2.2% | -0.8% | -8.3% | 20.6µM* | 9.2µM* | 10.4
CCOC(=O)c1cnc(-c2ccccc2)nc1-c1ccccc1 | -11.6% | 0.3% | -24.7% | 19.7% | -27.4% | 20.2
CC(O)(COc1ccccc1)c1ccc2c(c1)CN(Cc1cccn1-c1ccccn1)CCO2 (stereo not given) | · | · | · | -11.2%[9.04 µM] | 16.4µM* | ·
